Experimental data published in PubChem BioAssay (Tox21).
Inconclusive results are not listed. Calls of active or inactive are those of the source. Unless noted, calls come from the whole dose curve; as a rule, active = well fitted curve in the direction sought with a large enough effect in the repeat runs; inconclusive = weak or mixed curves; inactive = flat fitted curve, though single readings scatter.

Key:
[1] = qHTS assay to test for compound auto fluorescence at 535 nm (green) in HEK293 cells (AID 720680)
[2] = qHTS assay to test for compound auto fluorescence at 460 nm (blue) in HEK293 cell free culture (AID 720681)
Method in brief: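 Test compounds were pinned into cell-free culture medium (DMEM with 10% FBS) and fluorescence was read directly at Ex/Em 405/460 nm. Signals were expressed as fluorescence equivalents of triamterene, with DMSO vehicle as control.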

[3] = qHTS assay to test for compound auto fluorescence at 535 nm (green) in HEK293 cell free culture (AID 720682)
Method in brief: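 Steps: dispense DMEM/10% FBS into empty wells; pin in compound or DMSO; measure fluorescence at 485/535 nm. Values are fluorescein equivalents.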

[4] = qHTS assay to test for compound auto fluorescence at 590 nm (red) in HEK293 cell free culture (AID 720683)
Method in brief: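 Tox21 10K library compounds were pinned into cell-free DMEM with 10% FBS and fluorescence was read at excitation 540 nm. Activity is expressed as Rose Bengal sodium equivalency.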

[5] = qHTS assay to test for compound auto fluorescence at 590 nm (red) in HepG2 cell free culture (AID 720684)
Method in brief: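 Red fluorescence (540 nm excitation, 590 nm emission) was measured after compound transfer into cell-free MEM supplemented with 10% FBS. Values are equivalencies against Rose Bengal sodium.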

[6] = qHTS assay to test for compound auto fluorescence at 460 nm (blue) in HepG2 cell free culture (AID 720685)
Method in brief: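 Compound (23 nL) or DMSO pinned into cell-free MEM with 10% FBS; blue fluorescence read at 405/460 nm excitation/emission, expressed as auto-fluorescence equivalency to triamterene.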

[7] = qHTS assay to test for compound auto fluorescence at 535 nm (green) in HepG2 cell free culture (AID 720686)
[8] = qHTS assay to test for compound auto fluorescence at 460 nm (blue) in HepG2 cells (AID 720687)
Method in brief: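 Cells (2,000/well in MEM with 10% FBS) attached overnight at 37 C, then were exposed to compound or DMSO for 1 hr at 37 C, 5% CO2. Fluorescence read at Ex/Em 405/460 nm, expressed as triamterene-equivalent signal.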

[9] = target: Glucocorticoid receptor (Homo sapiens) (UniProt P04150); assay: qHTS assay to identify small molecule agonists of the glucocorticoid receptor (GR) signaling pathway (AID 720691; active = well fitted activation curve with a large enough effect in the signal ratio in the repeat runs, not every such curve was filed as active; the % refers to the signal ratio)
Method in brief: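 Beta-lactamase reporter activity, read as fluorescence intensity, was measured in GR-bla HeLa cells exposed to compounds for 18 h at 37 C and then loaded with LiveBLAzer B/G FRET substrate for 2 h at room temperature.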
% is set by controls: 0 for no effect and ±100 for the full control effect.

Glucocorticoid receptor (Homo sapiens), sequence (P04150 whole entry, looked up): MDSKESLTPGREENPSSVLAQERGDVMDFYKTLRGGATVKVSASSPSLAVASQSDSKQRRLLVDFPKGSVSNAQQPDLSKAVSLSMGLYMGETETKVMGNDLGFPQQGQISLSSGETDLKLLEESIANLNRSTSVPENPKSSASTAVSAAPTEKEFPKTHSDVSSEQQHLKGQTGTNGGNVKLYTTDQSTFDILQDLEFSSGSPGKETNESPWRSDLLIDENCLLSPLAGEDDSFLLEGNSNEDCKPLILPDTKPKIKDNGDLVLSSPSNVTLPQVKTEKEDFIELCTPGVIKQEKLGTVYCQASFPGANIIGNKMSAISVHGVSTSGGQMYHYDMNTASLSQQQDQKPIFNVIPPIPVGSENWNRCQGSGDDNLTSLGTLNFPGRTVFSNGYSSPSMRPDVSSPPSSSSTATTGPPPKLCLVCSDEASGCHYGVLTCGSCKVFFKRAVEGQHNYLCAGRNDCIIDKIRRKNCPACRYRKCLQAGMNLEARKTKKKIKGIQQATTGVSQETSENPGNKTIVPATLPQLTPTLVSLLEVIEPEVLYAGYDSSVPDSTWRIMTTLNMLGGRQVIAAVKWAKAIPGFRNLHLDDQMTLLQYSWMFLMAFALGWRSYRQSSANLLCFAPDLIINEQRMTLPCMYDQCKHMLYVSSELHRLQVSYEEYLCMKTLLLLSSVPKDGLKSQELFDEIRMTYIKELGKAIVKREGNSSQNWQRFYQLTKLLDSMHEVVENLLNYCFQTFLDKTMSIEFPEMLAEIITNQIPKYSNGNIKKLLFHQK

CC1(C)O[C@@H]2C[C@H]3[C@@H]4CCC5=CC(=O)CC[C@]5(C)[C@@]4(F)[C@@H](O)C[C@]3(C)[C@]2(C(=O)CCl)O1
inactive: fluorescence, % of fluorescein [1] -0.0811% [at 18.6 µM] | fluorescence, % of fluorescent control [2] -0.106% [at 18.6 µM] | activity change [3] 0.0954% [at 18.6 µM] | fluorescence, % of fluorescent control [4] -0.0463% [at 18.6 µM] | fluorescence, % of Rose Bengal [5] 0.173% [at 18.6 µM] | fluorescence, % of fluorescent control [6] 0.0173% [at 18.6 µM] | fluorescence, % of fluorescein control [7] 0.0501% [at 18.6 µM] | fluorescence, % of fluorescent control [8] -0.0673% [at 18.6 µM]

CCN(CC)CCOc1ccc(Cc2ccccc2)cc1
inactive: outcome [1] | outcome [2] | outcome [3] | outcome [4] | outcome [5] | outcome [6] | outcome [7] | outcome [8]

CC(C)C(=O)OCC(C)(C)C(O)C(C)C (stereo unspecified)
inactive: outcome [1] | outcome [2] | outcome [3] | outcome [4] | outcome [5] | outcome [6] | outcome [7] | outcome [8]

CC(=O)N[C@@H](CC(C)C)C(=O)O
inactive: outcome [1] | outcome [2] | outcome [3] | outcome [4] | outcome [5] | outcome [6] | outcome [7] | outcome [8]

CC(C)NC[C@@H](O)COc1cccc2ccccc12
inactive: outcome [1] | outcome [2] | outcome [3] | outcome [4] | outcome [5] | outcome [6] | outcome [7] | outcome [8]

Cc1ccc([N+](=O)[O-])c(N)c1
inactive: outcome [1] | outcome [2] | outcome [3] | outcome [4] | outcome [5] | outcome [6] | outcome [7] | outcome [8] | Potency [9]

CCOC(=O)[C@H](CCc1ccccc1)N[C@@H](C)C(=O)N1Cc2cc(OC)c(OC)cc2C[C@H]1C(=O)O
inactive: outcome [1] | outcome [2] | outcome [3] | outcome [4] | outcome [5] | outcome [6] | outcome [7] | outcome [8]

CCC1(C)NC(=O)NC1=O (stereo unspecified)
inactive: outcome [1] | outcome [2] | outcome [3] | outcome [4] | outcome [5] | outcome [6] | outcome [7] | outcome [8]

O=C(CC(=O)C(F)(F)F)c1ccccc1
inactive: outcome [1] | outcome [2] | outcome [3] | outcome [4] | outcome [5] | outcome [6] | outcome [7] | outcome [8]

O=C(O)C(=O)Cc1c[nH]c2ccccc12
inactive: outcome [1] | outcome [2] | outcome [3] | outcome [4] | outcome [5] | outcome [6] | outcome [7] | outcome [8]

COc1cc(C)ccc1C(C)C
inactive: outcome [1] | outcome [2] | outcome [3] | outcome [4] | outcome [5] | outcome [6] | outcome [7] | outcome [8]

CN(C)CCOc1ccccc1Cc1ccccc1
inactive: outcome [1] | outcome [2] | outcome [3] | outcome [4] | outcome [5] | outcome [6] | outcome [7] | outcome [8]

CCCN(CCC)C(=O)C(CCC(=O)O)NC(=O)c1ccccc1 (stereo unspecified)
inactive: outcome [1] | outcome [2] | outcome [3] | outcome [4] | outcome [5] | outcome [6] | outcome [7] | outcome [8]

CCN(CC)CC1CCCCN1CC(=O)N1c2ccccc2C(=O)Nc2cccnc21 (stereo unspecified)
inactive: outcome [1] | outcome [2] | outcome [3] | outcome [4] | outcome [5] | outcome [6] | outcome [7] | outcome [8]

CC/C=C\CCOC(=O)C(C)C
inactive: outcome [1] | outcome [2] | outcome [3] | outcome [4] | outcome [5] | outcome [6] | outcome [7] | outcome [8] | Potency [9]

Nc1ccc2ccccc2c1S(=O)(=O)O
inactive: outcome [1] | outcome [2] | outcome [3] | outcome [4] | outcome [5] | outcome [6] | outcome [7] | outcome [8] | Potency [9]

O=C(O)[C@@H](O)[C@H](O)[C@H](O)[C@@H](O)C(=O)O
inactive: outcome [1] | outcome [2] | outcome [3] | outcome [4] | outcome [5] | outcome [6] | outcome [7] | outcome [8]

Cc1ccsc1C(=CCCN1CCC[C@@H](C(=O)O)C1)c1sccc1C
inactive: outcome [1] | outcome [2] | outcome [3] | outcome [4] | outcome [5] | outcome [6] | outcome [7] | outcome [8]

COc1ccccc1OCC(O)COC(N)=O (stereo unspecified)
inactive: fluorescence, % of fluorescein [1] -0.023% [at 18.6 µM] | fluorescence, % of fluorescent control [2] 0.143% [at 18.6 µM] | activity change [3] 0.0183% [at 18.6 µM] | fluorescence, % of fluorescent control [4] -0.113% [at 18.6 µM] | fluorescence, % of Rose Bengal [5] 0.679% [at 18.6 µM] | fluorescence, % of fluorescent control [6] 0.0993% [at 18.6 µM] | fluorescence, % of fluorescein control [7] -0.0199% [at 18.6 µM] | fluorescence, % of fluorescent control [8] 0.0352% [at 18.6 µM] | Potency [9]

CO[C@@]1(NC(=O)CSCC#N)C(=O)N2C(C(=O)O)=C(CSc3nnnn3C)CS[C@@H]21
inactive: outcome [1] | outcome [2] | outcome [3] | outcome [4] | outcome [5] | outcome [6] | outcome [7] | outcome [8] | Potency [9]

CC1=C(CC(=O)O)c2cc(F)ccc2/C1=C\c1ccc(S(C)(=O)=O)cc1
inactive: outcome [1] | outcome [2] | outcome [3] | outcome [4] | outcome [5] | outcome [6] | outcome [7] | outcome [8]

FC(F)(F)C(Cl)(Cl)Cl
inactive: outcome [1] | outcome [2] | outcome [3] | outcome [4] | outcome [5] | outcome [6] | outcome [7] | outcome [8]
